According to PubChem BioAssay (Tox21):
Inconclusive results are not listed. Activity calls are given as the source filed them. Unless noted, calls come from the whole dose curve; as a rule, active = well fitted curve in the direction sought with a large enough effect in the repeat runs; inconclusive = weak or mixed curves; inactive = no such curve, though single readings can be large; an effect the other way counts as inactive or inconclusive.

Tests used:
[1] = qHTS assay to identify small molecule agonists of the sonic hedgehog signaling (Shh) pathway (AID 1259368; calls by dose curve;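 note: NIH/3T3-derived 3T3Gli1-Luc cells carrying a stable Gli1-driven firefly luciferase reporter; series mostly up to about 92 µM; nearly all actives have a fitted effect of over 15% in size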)
How it was run: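 Mouse fibroblast (NIH/3T3) reporter cells with stably integrated Gli1-Luc were treated 24 hr with compound; firefly luciferase luminescence served as the read-out.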

[2] = qHTS assay to identify small molecule antagonists of the sonic hedgehog signaling (Shh) pathway (AID 1259369; calls by dose curve; note: nearly all actives have a fitted effect of over 45% in size)
How it was run: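 Conditioned medium drives Shh signalling in 3T3Gli1-Luc cells; compounds in DMSO co-applied, 24hr at 37 C, then luciferase luminescence.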

[3] = target: Estrogen receptor beta (Homo sapiens) (UniProt Q92731); assay: qHTS assay to identify small molecule agonists of the estrogen receptor beta (ER-beta) signaling pathway (AID 1259377; active = well fitted activation curve with a large enough effect in the signal ratio in the repeat runs, not every such curve was filed as active; the % refers to the signal ratio)
Sequence of Estrogen receptor beta (Homo sapiens) (Q92731 whole entry, looked up): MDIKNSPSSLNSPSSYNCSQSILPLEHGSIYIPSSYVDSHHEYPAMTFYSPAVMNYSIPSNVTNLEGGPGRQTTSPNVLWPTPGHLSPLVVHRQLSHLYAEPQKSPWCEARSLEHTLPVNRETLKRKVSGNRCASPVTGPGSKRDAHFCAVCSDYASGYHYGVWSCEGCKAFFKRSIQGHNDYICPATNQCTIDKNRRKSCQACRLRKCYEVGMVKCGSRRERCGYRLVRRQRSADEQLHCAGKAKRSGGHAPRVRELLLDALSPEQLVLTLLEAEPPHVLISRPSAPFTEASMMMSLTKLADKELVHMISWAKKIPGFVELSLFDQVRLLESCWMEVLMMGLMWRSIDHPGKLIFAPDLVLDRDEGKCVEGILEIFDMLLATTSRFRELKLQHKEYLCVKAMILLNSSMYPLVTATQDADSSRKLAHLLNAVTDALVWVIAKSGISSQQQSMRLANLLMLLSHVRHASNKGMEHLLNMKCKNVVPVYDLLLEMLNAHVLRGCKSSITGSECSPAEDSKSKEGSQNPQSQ
How it was run: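 Ratiometric beta-lactamase FRET read-out came after 2 h substrate loading at room temperature. It followed 16 h compound treatment at 37C of GripTite HEK293T cells carrying a UAS-bla reporter, plated in 2% charcoal-stripped FBS medium.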

[4] = target: Estrogen receptor beta (Homo sapiens) (UniProt Q92731); assay: qHTS assay to identify small molecule antagonists of the estrogen receptor beta (ER-beta) signaling pathway (AID 1259378; active = well fitted inhibition curve with a large enough effect in the signal ratio in the repeat runs, not every such curve was filed as active; the % refers to the signal ratio)
How it was run: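 ER-beta-UAS-bla HEK293T (GripTite) cells in 2% charcoal-stripped FBS medium were preincubated 6 hr at 37C, dosed with compound, then stimulated with 1 nM E2 (final) for 16 hr; beta-lactamase reporter read by B/G FRET fluorescence after 2 hr substrate loading.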

[5] = qHTS assay to identify small molecule agonists of the androgen receptor (AR) signaling pathway in the presence of an antagonist - cell viability counter screen (AID 1259379);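 note: MDA-kb2 human breast cancer cells carrying an MMTV luciferase reporter; series mostly up to about 92 µM; nearly all actives have a fitted effect of over 25% in size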
How it was run: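 A CellTiter-Fluor read-out measured viability of MDA-kb2 reporter cells (MMTV promoter with AR and GR response elements). Treatment: nilutamide 3.0uM final with compounds at 15 concentrations, 16 hr, 37C, 0% CO2.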

[6] = qHTS assay to identify small molecule agonists of the estrogen receptor beta (ER-beta) signaling pathway - cell viability counter screen (AID 1259380); note: nearly all actives have a fitted effect of over 30% in size
How it was run: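 Cells used were ER-beta-UAS-bla HEK293T in medium with 2% charcoal-stripped FBS. They were treated for 16 hr at 37C. Viability came from CellTiter-Glo luminescence.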

[7] = target: Androgen receptor (Homo sapiens) (UniProt P10275); assay: qHTS assay to identify small molecule agonists of the androgen receptor (AR) signaling pathway in the presence of an antagonist (AID 1259381; calls by dose curve; note: nearly all actives have a fitted effect of over 15% in size)
Sequence of Androgen receptor (Homo sapiens) (P10275 whole entry, looked up): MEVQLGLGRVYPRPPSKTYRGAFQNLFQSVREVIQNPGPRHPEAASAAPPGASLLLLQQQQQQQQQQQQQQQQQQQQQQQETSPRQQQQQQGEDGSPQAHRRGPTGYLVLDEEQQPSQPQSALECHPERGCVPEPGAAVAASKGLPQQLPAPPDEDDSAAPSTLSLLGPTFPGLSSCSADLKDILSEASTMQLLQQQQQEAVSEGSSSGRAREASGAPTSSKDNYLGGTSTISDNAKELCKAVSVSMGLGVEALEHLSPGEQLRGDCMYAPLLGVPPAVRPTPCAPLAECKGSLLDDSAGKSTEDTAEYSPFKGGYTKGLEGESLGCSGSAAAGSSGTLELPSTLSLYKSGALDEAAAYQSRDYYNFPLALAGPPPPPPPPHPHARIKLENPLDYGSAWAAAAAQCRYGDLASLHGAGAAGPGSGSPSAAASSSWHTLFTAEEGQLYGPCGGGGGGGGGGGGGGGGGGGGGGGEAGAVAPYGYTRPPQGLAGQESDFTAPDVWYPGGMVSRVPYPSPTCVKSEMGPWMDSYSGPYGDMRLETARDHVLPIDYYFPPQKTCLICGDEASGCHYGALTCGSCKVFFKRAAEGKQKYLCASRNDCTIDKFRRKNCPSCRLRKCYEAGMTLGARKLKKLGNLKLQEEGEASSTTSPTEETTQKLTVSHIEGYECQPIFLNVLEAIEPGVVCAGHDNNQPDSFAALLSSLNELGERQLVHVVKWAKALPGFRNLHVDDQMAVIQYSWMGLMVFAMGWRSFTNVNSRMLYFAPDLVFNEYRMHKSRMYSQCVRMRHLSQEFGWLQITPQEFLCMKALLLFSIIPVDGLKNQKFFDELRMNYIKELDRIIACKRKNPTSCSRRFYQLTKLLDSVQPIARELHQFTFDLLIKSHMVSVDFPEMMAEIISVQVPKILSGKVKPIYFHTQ
How it was run: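 Using human MDA-kb2 cells with an MMTV promoter–luciferase construct (AR and GR response elements), agonist activity is scored under 3.0uM nilutamide (final) co-treatment; 16hr incubation, 37C, luminescence readout via ONE-Glo.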

[8] = qHTS assay to identify small molecule antagonists of the estrogen receptor beta (ER-beta) signaling pathway - cell viability counter screen (AID 1259382); note: series mostly up to about 92 µM; nearly all actives have a fitted effect of over 55% in size
How it was run: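 Agonist-stimulated (1nM E2) ER-beta-UAS-bla HEK293T cells are incubated with library compounds for 16 hr at 37C. Cell viability is then assessed in the reporter-assay wells by adding CellTiter-Glo and reading luminescence after 30 min.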

[9] = target: Estrogen receptor (Homo sapiens) (UniProt P03372); assay: qHTS assay to identify small molecule agonists of the estrogen receptor alpha (ER-alpha) signaling pathway in the presence of an antagonist (AID 1259383; calls by dose curve; note: top concentration of the series differs between compounds; nearly all actives have a fitted effect of over 15% in size)
Sequence of Estrogen receptor (Homo sapiens) (P03372 whole entry, looked up): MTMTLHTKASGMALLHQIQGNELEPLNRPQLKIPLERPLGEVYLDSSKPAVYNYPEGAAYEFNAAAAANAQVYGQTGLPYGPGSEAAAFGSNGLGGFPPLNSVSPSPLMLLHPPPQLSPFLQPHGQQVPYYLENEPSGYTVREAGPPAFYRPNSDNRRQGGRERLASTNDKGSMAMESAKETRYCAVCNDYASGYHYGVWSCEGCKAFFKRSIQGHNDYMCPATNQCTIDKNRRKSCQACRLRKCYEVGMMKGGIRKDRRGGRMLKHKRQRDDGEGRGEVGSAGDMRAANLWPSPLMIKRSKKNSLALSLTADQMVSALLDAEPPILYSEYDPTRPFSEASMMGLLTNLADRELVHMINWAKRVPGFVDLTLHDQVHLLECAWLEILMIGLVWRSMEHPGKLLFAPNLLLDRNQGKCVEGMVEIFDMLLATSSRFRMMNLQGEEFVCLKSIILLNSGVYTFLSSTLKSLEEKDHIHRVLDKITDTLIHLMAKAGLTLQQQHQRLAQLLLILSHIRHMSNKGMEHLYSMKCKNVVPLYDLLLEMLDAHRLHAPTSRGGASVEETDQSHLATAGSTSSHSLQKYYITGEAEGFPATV
How it was run: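 Using VM7Luc4E2 cells seeded 24hr before treatment, antagonist ICI-182,780 (10.0nM final) was added, followed by compounds at 15 concentrations. Plates incubated 22hr; ONE-Glo luminescence quantified reporter activity.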

[10] = qHTS assay to identify small molecule agonists or antagonists of the thyroid stimulating hormone receptor (TSHR) signaling pathway - wild type cell line counter screen (AID 1259384; calls by dose curve)
How it was run: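 Wild-type HEK293 cells were plated 18 h at 37 C/5% CO2, pin-dosed with compound plus Ro20-1724 medium, held 30 min at room temperature, then given cAMP-d2 and anti-cAMP-cryptate; fluorescence was read after 1 h. Fifteen concentrations, triplicate.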

[11] = target: Thyrotropin receptor (Homo sapiens) (UniProt P16473); assay: qHTS assay to identify small molecule antagonists of the thyroid stimulating hormone receptor (TSHR) signaling pathway (AID 1259385; calls by dose curve; note: nearly all actives have a fitted effect of over 20% in size)
Sequence of Thyrotropin receptor (Homo sapiens) (P16473 whole entry, looked up): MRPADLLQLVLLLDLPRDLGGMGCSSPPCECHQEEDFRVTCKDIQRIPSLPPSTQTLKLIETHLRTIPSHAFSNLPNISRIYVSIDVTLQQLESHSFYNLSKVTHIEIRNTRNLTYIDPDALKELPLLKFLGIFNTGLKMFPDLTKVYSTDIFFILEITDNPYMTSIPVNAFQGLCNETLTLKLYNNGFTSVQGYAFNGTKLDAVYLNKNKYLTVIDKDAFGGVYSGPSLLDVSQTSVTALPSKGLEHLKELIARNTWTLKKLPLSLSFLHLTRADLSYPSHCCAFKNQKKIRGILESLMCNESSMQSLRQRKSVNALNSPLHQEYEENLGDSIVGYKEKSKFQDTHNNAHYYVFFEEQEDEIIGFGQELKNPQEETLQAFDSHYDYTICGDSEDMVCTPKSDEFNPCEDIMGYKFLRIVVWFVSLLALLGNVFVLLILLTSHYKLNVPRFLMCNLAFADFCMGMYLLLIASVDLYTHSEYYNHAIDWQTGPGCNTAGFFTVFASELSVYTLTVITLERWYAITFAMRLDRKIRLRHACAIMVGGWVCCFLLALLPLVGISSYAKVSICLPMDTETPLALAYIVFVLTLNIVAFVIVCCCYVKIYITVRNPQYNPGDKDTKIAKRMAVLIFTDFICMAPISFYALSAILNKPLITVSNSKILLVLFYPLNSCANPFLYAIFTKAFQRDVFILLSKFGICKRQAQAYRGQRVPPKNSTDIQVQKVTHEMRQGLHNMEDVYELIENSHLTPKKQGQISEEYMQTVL
How it was run: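 TSHR-HEK293 cells were plated and held 18 h at 37C/5% CO2, then given compound plus Ro20-1724 and stimulated with TSH at 1.5 ng/mL final. After 30 min at room temperature, cAMP was detected with cAMP-d2/anti-cAMP-cryptate (1 h) by fluorescence.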

[12] = qHTS assay to identify small molecule agonists of the estrogen receptor alpha (ER-alpha) signaling pathway in the presence of an antagonist - cell viability counter screen (AID 1259386);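 note: series mostly up to about 92 µM; cells exposed to compounds for 22 h at 37 °C before the viability read; nearly all actives have a fitted effect of over 30% in size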
How it was run: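 ICI-182,780 at 10.0nM final accompanies the compound titration (15 concentrations, 22hr, 37C) on VM7Luc4E2 cells. The CellTiter-Fluor fluorescence readout runs in the same wells as the luciferase assay.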

[13] = target: Progesterone receptor (Homo sapiens) (UniProt P06401); assay: qHTS assay to identify small molecule agonists of the progesterone receptor (PR) signaling pathway (AID 1346784; calls by dose curve; note: nearly all actives have a fitted effect of over 30% in size)
Sequence of Progesterone receptor (Homo sapiens) (P06401 whole entry, looked up): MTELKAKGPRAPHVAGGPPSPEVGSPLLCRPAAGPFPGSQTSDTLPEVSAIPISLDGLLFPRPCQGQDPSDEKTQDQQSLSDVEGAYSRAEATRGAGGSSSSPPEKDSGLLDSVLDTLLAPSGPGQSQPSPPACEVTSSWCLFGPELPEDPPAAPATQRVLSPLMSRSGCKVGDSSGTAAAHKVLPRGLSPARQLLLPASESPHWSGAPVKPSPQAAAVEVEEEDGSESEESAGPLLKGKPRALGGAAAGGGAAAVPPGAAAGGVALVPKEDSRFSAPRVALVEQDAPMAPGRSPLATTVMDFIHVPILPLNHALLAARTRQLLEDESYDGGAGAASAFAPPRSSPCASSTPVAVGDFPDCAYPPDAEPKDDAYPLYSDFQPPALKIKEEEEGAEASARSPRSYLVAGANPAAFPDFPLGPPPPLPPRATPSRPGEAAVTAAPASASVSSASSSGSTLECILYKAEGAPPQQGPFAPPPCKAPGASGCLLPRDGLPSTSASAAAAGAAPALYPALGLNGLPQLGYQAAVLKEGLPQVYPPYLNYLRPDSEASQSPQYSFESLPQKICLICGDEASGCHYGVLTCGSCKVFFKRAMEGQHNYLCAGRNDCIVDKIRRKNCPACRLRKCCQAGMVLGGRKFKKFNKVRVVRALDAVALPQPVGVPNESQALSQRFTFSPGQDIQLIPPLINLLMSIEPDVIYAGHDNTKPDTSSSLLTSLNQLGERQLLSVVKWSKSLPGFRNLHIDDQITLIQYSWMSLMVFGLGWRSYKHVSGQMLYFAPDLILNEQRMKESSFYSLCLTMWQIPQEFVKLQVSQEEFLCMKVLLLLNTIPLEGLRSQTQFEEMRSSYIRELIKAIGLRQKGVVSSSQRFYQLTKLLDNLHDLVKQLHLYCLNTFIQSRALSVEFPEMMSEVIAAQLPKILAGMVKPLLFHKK
How it was run: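 Agonist qHTS: compounds pinned onto 3,000 PR-UAS-bla HEK 293T cells per well in charcoal-stripped serum medium, 16hr at 37C, then beta-lactamase activity measured by LiveBLAzer FRET fluorescence after 2 hours at room temperature.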

[14] = target: Progesterone receptor (Homo sapiens) (UniProt P06401); assay: qHTS assay to identify small molecule antagonists of the progesterone receptor (PR) signaling pathway (AID 1346795; active = well fitted inhibition curve with a large enough effect in the signal ratio in the repeat runs, not every such curve was filed as active; the % refers to the signal ratio)
How it was run: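 Antagonist mode with agonist R5020 at 1 nM final and 16 hr incubation at 37C. Reporter was beta-lactamase driven by UAS in HEK293T (PR-UAS-bla), 2% charcoal-stripped serum; signal from LiveBLAzer FRET substrate, 2 hr at room temperature.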

[15] = qHTS assay to identify small molecule antagonists of the progesterone receptor (PR) signaling pathway - cell viability counter screen (AID 1346798); note: series mostly up to about 92 µM; nearly all actives have a fitted effect of over 50% in size
How it was run: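 Cytotoxicity read as CellTiter-Glo luminescence (30 min, room temperature) in the same wells as the beta-lactamase readout. HEK293T PR-UAS-bla cells in charcoal-stripped 2% FBS received compound and R5020, then 16 h at 37C, 5% CO2.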

[16] = qHTS assay to identify small molecule agonists of the progesterone receptor (PR) signaling pathway - cell viability counter screen (AID 1346799; calls by dose curve; note: nearly all actives have a fitted effect of over 45% in size)
How it was run: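 Cytotoxicity measured by CellTiter-Glo luminescence (30 min, RT) in the same wells as the PR beta-lactamase agonist read. Those HEK293T cells had 16 h compound treatment at 37 C in 2% charcoal-stripped FBS medium.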

[17] = qHTS assay to identify small molecule antagonists of the TGF-beta/Smad signaling pathway - cell viability counter screen (AID 1346824); note: nearly all actives have a fitted effect of over 50% in size
How it was run: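 SBE-bla HEK 293T cells were plated overnight at 37 C, then given compounds in DMSO plus TGF-beta1 (added as 0.25 ng/mL solution) for 5 hr. After the bla read, CellTiter-Glo was added to the same wells and luminescence read after 30 min at room temperature.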

[18] = qHTS assay to identify small molecule agonists of the TGF-beta/Smad signaling pathway - cell viability counter screen (AID 1346829); note: top concentration of the series differs between compounds; nearly all actives have a fitted effect of over 45% in size
How it was run: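 Tox21 qHTS format: SBE-bla HEK 293T cells treated with DMSO-dissolved compounds for 5 hr; CellTiter-Glo luminescence after 30 min at room temperature.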

[19] = qHTS assay to identify small molecule agonists of the TGF-beta/Smad signaling pathway (AID 1346859; active = well fitted activation curve with a large enough effect in the signal ratio in the repeat runs, not every such curve was filed as active; the % refers to the signal ratio; note: series mostly up to about 77 µM)
How it was run: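 Fluorescence (ex 405 nm; em 460 and 530 nm) was read 2 h after LiveBLAzer FRET substrate at RT. The preceding compound treatment of overnight-plated SBE-bla HEK293T cells lasted 5 h at 37 C.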

[20] = target: Thyrotropin-releasing hormone receptor (Homo sapiens) (UniProt P34981); assay: qHTS assay to identify small molecule antagonists of the thyrotropin-releasing hormone receptor (TRHR) signaling pathway (AID 1346877; active = well fitted inhibition curve with a large enough effect in the repeat runs, not every such curve was filed as active; note: series mostly up to about 51 µM)
Sequence of Thyrotropin-releasing hormone receptor (Homo sapiens) (P34981 whole entry, looked up): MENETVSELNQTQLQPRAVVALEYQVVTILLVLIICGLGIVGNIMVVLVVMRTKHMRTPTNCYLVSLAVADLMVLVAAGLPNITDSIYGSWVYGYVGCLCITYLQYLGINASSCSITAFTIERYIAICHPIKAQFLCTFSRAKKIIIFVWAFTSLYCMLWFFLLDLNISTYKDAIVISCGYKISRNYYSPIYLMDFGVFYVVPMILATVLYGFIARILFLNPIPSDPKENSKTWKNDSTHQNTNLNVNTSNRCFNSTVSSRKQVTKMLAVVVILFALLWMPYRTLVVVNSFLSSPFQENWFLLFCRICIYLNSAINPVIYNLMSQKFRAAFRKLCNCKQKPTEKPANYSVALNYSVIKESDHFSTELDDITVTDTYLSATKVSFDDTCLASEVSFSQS
How it was run: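 Screening used HEK293 cells engineered with TRHR, with a brief 5 min room-temperature compound exposure preceding addition of TRH to 1 nM. The read-out was kinetic calcium-dye fluorescence, concentration-response from 15 doses in triplicate.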

Measured: Potency

CC(C)C(=O)OCc1cccc(OC(=O)[C@@H]2N3C(=O)[C@@H](NC(=O)Cc4ccccc4)[C@H]3SC2(C)C)c1
inactive: [1] | [2] | [3] | [4] | [5] | [6] | [7] | [8] | [9] | [10] | [11] | [12] | [13] | [14] | [15] | [16] | [17] | [18] | [19] | [20]

Nc1ncnc(Nc2ccccc2)n1
inactive: [1] | [2] | [3] | [4] | [5] | [6] | [8] | [9] | [10] | [12] | [13] | [14] | [15] | [16] | [17] | [18] | [20]

CC(C)CCCC(C)(C)O
inactive: [1] | [2] | [3] | [4] | [5] | [6] | [8] | [9] | [10] | [11] | [13] | [14] | [15] | [16] | [17] | [18] | [19]

CCCCCCCCOS(=O)(=O)O
inactive: [1] | [2] | [3] | [4] | [5] | [6] | [8] | [9] | [10] | [12] | [13] | [14] | [15] | [16] | [17] | [18] | [19] | [20]

CCC(C)NC(N)=O (stereo not drawn)
inactive: [1] | [2] | [3] | [4] | [5] | [6] | [7] | [8] | [9] | [10] | [11] | [15] | [16] | [17] | [18] | [19] | [20]

Cc1cc(C(C)(C)C)c(O)c(C)c1CC1=NCCN1
inactive: [1] | [2] | [3] | [4] | [5] | [6] | [7] | [8] | [9] | [10] | [12] | [13] | [14] | [15] | [17] | [18] | [19] | [20]

C[C@@H](O)[C@H]1C(=O)N2C(C(=O)O)=C(SCCN=CN)C[C@H]12
inactive: [1] | [2] | [3] | [4] | [5] | [6] | [8] | [9] | [10] | [11] | [12] | [13] | [14] | [15] | [16] | [17] | [18] | [19] | [20]

O=C(Nc1ccc(Cl)c(Cl)c1)C1CC1
inactive: [1] | [2] | [3] | [4] | [5] | [6] | [7] | [8] | [9] | [10] | [11] | [13] | [15] | [17] | [18] | [19] | [20]

CCCCN
inactive: [1] | [2] | [3] | [4] | [5] | [6] | [8] | [9] | [12] | [13] | [14] | [15] | [16] | [17] | [18] | [19] | [20]

Cc1ccccc1OCC(O)CO (stereo not drawn)
inactive: [1] | [2] | [3] | [4] | [5] | [6] | [8] | [10] | [11] | [12] | [13] | [14] | [15] | [16] | [17] | [18] | [19]

O=C(NCC(O)CO)c1c(I)c(C(=O)NCC(O)CO)c(I)c(N(CCO)C(=O)CO)c1I (stereo not drawn)
inactive: [1] | [2] | [3] | [4] | [5] | [6] | [8] | [10] | [11] | [12] | [13] | [14] | [15] | [16] | [17] | [18] | [19] | [20]

CC(C)NCC(O)COc1cccc2[nH]ccc12 (stereo not drawn)
inactive: [1] | [2] | [3] | [4] | [5] | [6] | [7] | [8] | [10] | [11] | [15] | [16] | [17] | [18] | [20]

O=C(NCCN1CCOCC1)c1ccc(Cl)cc1
inactive: [1] | [2] | [3] | [4] | [5] | [6] | [8] | [10] | [11] | [12] | [13] | [14] | [15] | [16] | [17] | [18] | [19]

CCCCCCOC(=O)CC
inactive: [1] | [2] | [3] | [4] | [5] | [6] | [8] | [9] | [12] | [13] | [14] | [15] | [16] | [17] | [18] | [19] | [20]

CCCCC(CC)COCCO (stereo not drawn)
inactive: [1] | [2] | [3] | [4] | [5] | [6] | [8] | [9] | [10] | [11] | [12] | [13] | [14] | [15] | [16] | [17] | [18] | [19] | [20]
